From PubChem
Pol eta inh-1 – qHTS for Inhibitors of Polymerase Eta; AID 588591, 2011; Potency, µM (top dose mostly 114 µM), most hits filed as inhibitors; DNA polymerase eta (Homo sapiens), Q9Y253; recombinant Pol eta, fluorescent DNA replication assay; 1.2% of 390,000 active
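Fluorescent replication assay: 50 nM final substrate added after a 15 min room-temperature compound preincubation with 10 nM enzyme. Signal taken at 0 min and again at 10 min.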
Pol iota inh – qHTS for Inhibitors of Polymerase Iota. DNA polymerase iota (Homo sapiens), Q9UNA4. Pol iota fluorescent replication assay, 10 min. Potency, µM (doses to about 115 µM), usual class: inhibitors. 1% of 390,000 active
Target sequence (Q9UNA4 whole entry, looked up): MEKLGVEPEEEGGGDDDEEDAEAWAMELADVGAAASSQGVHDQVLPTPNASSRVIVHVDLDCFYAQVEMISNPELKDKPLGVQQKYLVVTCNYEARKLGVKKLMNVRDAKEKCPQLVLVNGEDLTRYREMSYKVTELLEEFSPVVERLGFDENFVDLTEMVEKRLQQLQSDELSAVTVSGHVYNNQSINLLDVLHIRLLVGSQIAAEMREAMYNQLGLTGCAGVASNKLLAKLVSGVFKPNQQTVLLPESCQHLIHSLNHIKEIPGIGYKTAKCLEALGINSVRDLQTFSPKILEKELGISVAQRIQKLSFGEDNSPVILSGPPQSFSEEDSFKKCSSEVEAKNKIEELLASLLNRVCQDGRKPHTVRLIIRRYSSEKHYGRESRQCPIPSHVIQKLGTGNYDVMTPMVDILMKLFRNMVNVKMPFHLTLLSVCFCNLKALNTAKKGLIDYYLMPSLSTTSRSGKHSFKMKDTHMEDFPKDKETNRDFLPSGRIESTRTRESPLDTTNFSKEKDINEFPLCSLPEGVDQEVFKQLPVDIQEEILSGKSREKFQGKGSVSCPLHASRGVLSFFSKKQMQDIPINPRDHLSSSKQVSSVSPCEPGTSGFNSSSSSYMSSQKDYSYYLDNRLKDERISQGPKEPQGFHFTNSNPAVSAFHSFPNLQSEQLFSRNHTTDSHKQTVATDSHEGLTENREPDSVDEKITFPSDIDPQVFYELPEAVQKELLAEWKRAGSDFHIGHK
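Fluorescent replication assay read twice, at 0 min and 10 min after adding 50 nM (final) substrate. Enzyme (10 nM) and compounds were first incubated 15 min at room temperature; enzyme-free buffer wells were negative controls.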
FEN1 inh – qHTS Assay for the Inhibitors of Human Flap endonuclease 1 (FEN1) | P39748 | Recombinant FEN1 flap cleavage, fluorescence, 15 min | Potency, µM (highest dose often 114 µM), actives largely listed as inhibitors | 0.35% of 390,000 active; note: nearly all actives have a fitted effect of over 65% in size
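Quantitative HTS format: each compound was titrated, incubated with 10 nM nuclease for 15 min at room temperature, then challenged with flap substrate at 50 nM final. Signal change over 15 min gave concentration–effect curves.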
WRN inhibitor – qHTS for Inhibitors of WRN Helicase; Bifunctional 3'-5' exonuclease/ATP-dependent helicase WRN (Homo sapiens), Q14191; WRN helicase unwinding, fluorescent forked duplex, kinetic; Potency, µM (series often up to 114 µM), usual class: inhibitors; 0.46% of 360,000 active; AID 651768, 2012; note: nearly all actives have a fitted effect of over 55% in size
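WRN at 20 nM final preincubated with compound 15 min at room temperature; reaction started with 100 nM fluorophore/quencher forked duplex oligonucleotide and 2 mM ATP final. Unwinding followed kinetically by red fluorescence (ex 525, em 598 nm).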
Pol beta inh – qHTS Assay for Inhibitors of DNA Polymerase Beta | P06746 | Pol beta primer extension/strand displacement, fluorescence kinetic | Potency, µM (top dose mostly 114 µM), most hits filed as inhibitors | 1.3% of 340,000 active | AID 485314, 2010
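Enzyme-only controls used 10 nM Pol beta; buffer lacking enzyme served as negative control. Compound preincubated 15 min, then 50 nM substrate added; 0 and 10 min reads at room temperature.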
Pol kappa inh-1 – qHTS for Inhibitors of Polymerase Kappa | purified Pol kappa, fluorescent DNA synthesis assay, 10 min | AID 588579, 2011 | DNA polymerase kappa (Homo sapiens), Q9UBT6 | 0.53% of 400,000 active | Potency, µM (highest dose often 107 µM), actives largely listed as inhibitors
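Activity was followed as the change in fluorescence between reads at 0 and 10 min after starting the reaction with 50 nM substrate. Beforehand, 10 nM polymerase had been preincubated with compound for 15 min at room temperature.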
TbPGK inh – qHTS for inhibitors of Phosphogylcerate Kinase: Hit Validation Screen; shares compounds with Pol kappa inh-1; TbPGK coupled GAPDH assay, Kinase-Glo luminescence; Potency, µM (top dose mostly 57.5 µM), actives largely listed as inhibitors; 79% of 500 active; AID 686980, 2013; note: nearly all actives have a fitted effect of over 65% in size
Pol iota confirm – qHTS for Inhibitors of Polymerase Iota: Confirmatory Assay for Cherry-picked Compounds; shares compounds with Pol kappa inh-1; Pol iota primer extension, TAMRA/BHQ fluorescence; 77% of 1,500 active; Potency, µM, hits mostly inhibitors; AID 720496, 2013
GALK inh confirm – Confirmation Assay for Inhibitors of Human Galactokinase (GALK). shares compounds with Pol eta inh-1. purified GALK, Kinase-Glo ATP depletion luminescence. Potency, µM (series often up to 115 µM), hits mostly inhibitors. 70% of 150 active. AID 2015, 2009
Redox cycling – Confirmatory Assay for Inhibitors of Human Galactokinase (GALK): Phenol-HRP redox assay counterscreen; AID 2035, 2009; shares compounds with Pol eta inh-1; 40% of 150 active; Potency, µM (series often up to 115 µM), most hits filed as inhibitors; Phenol red-HRP H2O2 redox cycling, absorbance 600 nm
HEK293 viability – Secondary Assay for Inhibitors of Human Galactokinase (GALK): HEK-293 Cell Viability Assay; AID 2547, 2010; shares compounds with Pol eta inh-1; HEK-293 viability, ATP luminescence (CellTiter-Glo), 24/48 h; Potency, µM (top dose mostly 46.1 µM), hits mostly inhibitors; 10% of 170 active
Pol kappa inh-2 – qHTS for Inhibitors of Polymerase Kappa: Confirmatory Assay for Cherry-picked Compounds; purified Pol-kappa, fluorescent strand-displacement substrate; 76% of 920 active; Potency, µM, most hits filed as inhibitors; shares compounds with Pol eta inh-1
Pol eta inh-2 – qHTS for Inhibitors of Polymerase Eta: Confirmatory Assay for Cherry-picked Compounds | shares compounds with Pol eta inh-1 | Pol eta primer extension, TAMRA/BHQ fluorescence, 10 min | Potency, µM, usual class: inhibitors | 64% of 2,600 active
Of the large screens only hits and unclear results are named; the others gave an inactive call (follow-up assays come after a bar, where shown); ! = not confirmed by another sample. An excerpt weighted towards active compounds, which were near 2.4% of everything screened. Calls come from the whole dose curve; as a rule, active = well fitted curve in the direction sought with a large enough effect; inconclusive = small, poorly fitted or top-dose-only effect, or another doubt; inactive = no such curve, though single readings can be large; an effect the other way counts as inactive or inconclusive.

Oc1ccccc1C=NC1=NN(c2cccc(C(F)(F)F)c2)CC1	none
c1ccc2nc(-c3nc4ccccc4o3)ccc2c1	WRN inhibitor inconclusive | TbPGK inh 18µM
COc1ccc(C(=O)N/N=C/c2ccc(OC)c(COc3c(F)c(F)cc(F)c3F)c2)cc1	Pol eta inh-1 inconclusive, Pol iota inh 45µM, Pol beta inh 50µM | Pol iota confirm inconclusive | Pol kappa inh-2 inconclusive
COCc1c(Br)c(C)nc(OCC(=O)N/N=C/c2ccc(C)o2)c1C#N	none
[O-][n+]1c2ccccc2[n+]([O-])c2cc(O)ccc21	Pol eta inh-1 18µM, Pol iota inh inconclusive, FEN1 inh inconclusive, WRN inhibitor inconclusive, Pol beta inh 22µM, Pol kappa inh-1 inconclusive | TbPGK inh 33µM | Pol iota confirm inconclusive | Pol kappa inh-2 inconclusive | Pol eta inh-2 inconclusive
CCCCCCCCCCCCCCCCCCNc1ccn(C2OC(COP(=O)(O)OCC3OC(n4cc(F)c(=O)[nH]c4=O)CC3O)C(O)C2O)c(=O)n1 (stereo not drawn)	Pol eta inh-1 14µM, Pol iota inh 18µM, FEN1 inh inconclusive, WRN inhibitor 40µM, Pol kappa inh-1 45µM (no result: Pol beta inh) | Pol iota confirm 42 | Pol kappa inh-2 27 | Pol eta inh-2 43
COc1cccc(C2C(C(=O)Nc3nc4ccccc4s3)=C(C)NC3=C2C(=O)CC(C)(C)C3)c1OC (stereo not drawn)	none
N#Cc1c(N2CCCC2)nc(N)c2c(N)nc(N3CCCC3)cc12	Pol eta inh-1 2.82µM, Pol iota inh 2.51µM, FEN1 inh inconclusive, Pol beta inh inconclusive | Pol iota confirm 37.7 | GALK inh confirm 2.11µM | Redox cycling 1.88µM | HEK293 viability inactive | Pol eta inh-2 60.1
COc1ccc(N2CC(NC(=O)c3ccc4c(c3)OCO4)CC2=O)cc1 (stereo not drawn)	none (no result: WRN inhibitor)
COc1ccc2c(c1)c(=O)oc1cc(OCC(=O)NC3CCCCC3)ccc12	Pol eta inh-1 79µM, Pol iota inh 25µM, Pol beta inh 22µM, Pol kappa inh-1 inconclusive | Pol iota confirm inconclusive | Pol kappa inh-2 inconclusive | Pol eta inh-2 67
CCCC(=O)N1c2nc(-c3ccco3)nn2C2(CCCCC2)[C@@H]2CCCC[C@@H]21	none (no result: WRN inhibitor)
Cn1c(SCC(=O)N/N=C/C=C\c2ccco2)nc2ccccc21	Pol eta inh-1 22µM, Pol iota inh 13µM, FEN1 inh inconclusive, WRN inhibitor inconclusive, Pol beta inh 45µM, Pol kappa inh-1 28µM | Pol iota confirm inconclusive | Pol kappa inh-2 67 | Pol eta inh-2 67
O=C(/C=C/c1ccc(O)c(O)c1)NC(=O)c1ccccc1O	Pol eta inh-1 7.94µM, Pol iota inh inconclusive, FEN1 inh inconclusive, WRN inhibitor 56.2µM, Pol beta inh 10µM, Pol kappa inh-1 31.6µM | Pol iota confirm inconclusive | Pol eta inh-2 60.1
Cc1cc(/C=C2\SC(=S)NC2=O)c(C)[nH]1	Pol eta inh-1 20µM, Pol iota inh 20µM, Pol beta inh 22µM, Pol kappa inh-1 79µM | Pol iota confirm inconclusive | Pol eta inh-2 76
COc1cc(/C=C(\C#N)C(=O)c2ccc(O)c(O)c2)cc(I)c1O	Pol eta inh-1 0.89µM, Pol iota inh 0.89µM, FEN1 inh 3.5µM, WRN inhibitor 1.2µM, Pol beta inh 0.6µM, Pol kappa inh-1 0.42µM | TbPGK inh 3.7µM | Pol iota confirm 6.7 | Pol kappa inh-2 2.4 | Pol eta inh-2 5.4
Cc1ccc(S(=O)(=O)c2nnn3c2nc(NC(C)c2ccccc2)c2sccc23)cc1 (stereo not drawn)	none (no result: WRN inhibitor)
O=C(C[n+]1cccc(Br)c1)c1ccc(Br)cc1	Pol iota inh inconclusive (no result: Pol eta inh-1, WRN inhibitor, Pol beta inh)
NS(=O)(=O)c1ccc(NC(=O)C2Cc3ccccc3CN2C(=O)c2ccco2)cc1 (stereo not drawn)	Pol eta inh-1 20µM, Pol iota inh 20µM, WRN inhibitor inconclusive, Pol beta inh 28.2µM, Pol kappa inh-1 79.4µM | Pol iota confirm inconclusive | Pol eta inh-2 67.5
O=C(O)C1=NN(c2cc(Cl)c(S(=O)(=O)O)cc2Cl)C(=O)C1	Pol eta inh-1 22µM, Pol iota inh 1.6µM, FEN1 inh inconclusive, WRN inhibitor inconclusive, Pol kappa inh-1 79µM (no result: Pol beta inh) | TbPGK inh 9.2µM | Pol kappa inh-2 15 | Pol eta inh-2 inconclusive
COc1ccc(Br)cc1CNC(=O)CN1C(=O)c2cccnc2Oc2ccc(C)cc21	Pol eta inh-1 inconclusive, Pol iota inh inconclusive (no result: WRN inhibitor) | Pol iota confirm inconclusive
Cc1cc(CC(=O)O)c2oc(-c3ccoc3)cc(=O)c2c1	Pol eta inh-1 8.9µM, Pol iota inh inconclusive, FEN1 inh inconclusive, WRN inhibitor inconclusive, Pol kappa inh-1 40µM (no result: Pol beta inh) | Pol iota confirm 34 | Pol eta inh-2 7.6
COc1ccccc1CNC(=O)c1cc2c(=O)n(Cc3cccs3)ccc2nc1C	none (no result: WRN inhibitor)
COc1cc2c(C#N)c(N3CCCC3)nc(N)c2c(N)n1	Pol eta inh-1 22.4µM, Pol iota inh 8.91µM!, FEN1 inh inconclusive, WRN inhibitor inconclusive, Pol beta inh inconclusive, Pol kappa inh-1 inconclusive | Pol iota confirm 37.7 | Pol eta inh-2 23.9
